Here are results for 48 molecules from PubChem BioAssay AID2685 (National Center for Advancing Translational Sciences (NCATS), 2010).

Out of some 320,000 compounds screened, about 2,100 (0.66%) were called active. About 53% were inconclusive and are not listed. The call rests on the fitted dose curve; in most records, active means well fitted inhibition curve with a large enough effect in the signal ratio, with a control signal flat (not every such curve was filed as active); inconclusive means small, poorly fitted or top-dose-only effect, or effect the other way, or a change in a side signal; inactive means flat fitted curve, though single readings scatter; the % refers to the signal ratio. This excerpt belongs to a sample that is enriched for actives.
Potency means the concentration at half of the fitted maximal effect.

The nature of the assay: qHTS Assay for Lipid Storage Modulators in Drosophila S3 Cells.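 On cell number change: cells counted by Cell Tracker Red CMTPX staining in the red channel.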 On lipid storage change, negative = inhibition: on the % scale 0 is the no-effect control and ±100 the full control effect. The settings on record: BODIPY lipid droplet fluorescence, 18-24 h, cells fed with added oleic acid; cell number change: measured here: cell count max response; series mostly up to 46.1 µM; lipid storage change, negative = inhibition: at the top concentration. Summed up: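 Drosophila S3 cells got compounds at several concentrations plus oleic acid (400 uM solution). Laser-scanning cytometry with 488 nm excitation read lipid droplets at 500-530 nm and cells at 575-640 nm. Percent activity was relative to 20 uM Triacsin C.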
In general terms: qHTS replaces the single test concentration by a dilution series.
For `CCOc1ccc(N(CC(=O)NCCSCc2ccc(Cl)cc2)S(C)(=O)=O)cc1`, the Potency is 9.2 µM (active) and the cell number change was -19.8%.

Turning to `Cc1cc(C)c(Nc2ncnc(N)n2)c(C)c1`, the “lipid storage change, negative = inhibition” value was 6.89% (inactive) and the cell number change was -1.29%.

With `CN(CCCC1CCCC1)C(=O)c1cc(COc2c(F)cccc2F)on1`, the Potency was 5.8 µM (active) and the cell number change turned out to be -27.2%.

Consider `Oc1nc(Nc2ccc(F)cc2)sc1/C=C1\C=Nc2ccccc21`, for which the “lipid storage change, negative = inhibition” value was -6.38% (inactive) and the cell number change is -4.17%.

With `CNC(=O)/C(C#N)=C\c1ccc(CNS(=O)(=O)c2ccc(Cl)cc2)o1`, the “lipid storage change, negative = inhibition” value is -15.4% (inactive) and the cell number change is -11.3%.

As to `O=C(NCCCN1CCOCC1)c1sc2cc(Cl)ccc2c1Cl`, the “lipid storage change, negative = inhibition” value was 28.1% (inactive) and the cell number change came out at 0.814%.

For `O=C(CSCC(=O)NCc1ccco1)NCc1ccco1`, the Potency is 6.51 µM (active) and the cell number change is 16.7%.

On to `Cc1cccc2cc3c(NC(=O)C(C)(C)C)nn(CC(C)C)c3nc12`, for which the “lipid storage change, negative = inhibition” value is -8.08% (inactive) and the cell number change was -9.6%.

On to `COc1ccccc1NC(=O)N1CCCC1`, for which the “lipid storage change, negative = inhibition” value is 8.15% (inactive) and the cell number change was 1.33%.

Regarding `COCCCn1c(=O)c2sccc2n2c(CCCC(=O)NCc3ccccc3)nnc12`, the molecule was called inactive and the cell number change came out at 12.6%.

On to `COCCSc1nnc(NC(=O)COC)s1`, for which the Potency is 25.9 µM (active) and the cell number change is -16.2%.

With `CCc1ccc(OCCNC(=O)c2ccc(S(=O)(=O)N(C)C)cc2)cc1`, the molecule was classed as inactive and the cell number change is -5.09%.

As to `COc1ccc(C2/C(=C(/O)c3ccc(C)cc3)C(=O)C(=O)N2c2ccccn2)cc1OC` (stereo unspecified), the “lipid storage change, negative = inhibition” value was -1.13% (inactive) and the cell number change is -0.743%.

`CN(C)S(=O)(=O)c1ccc2c(c1)nc(CCC(=O)NCc1ccc(Cl)cc1)n2C`: the cell number change was -1.78% and the lipid storage change, negative = inhibition was -6.65% [at 9.22 µM] (inactive).

Take `COc1cc2c(cc1OC)C1O[C@](CCCCN3C(=O)c4ccccc4C3=O)(C2)Oc2c1c(=O)oc1ccc(F)cc21`: the cell number change is -5.97% and the lipid storage change, negative = inhibition was 16.8% [at 9.22 µM] (inactive).

`Cc1noc(C)c1COc1ccc(C(=O)NCC2CCCO2)cc1` (stereo unspecified): the “lipid storage change, negative = inhibition” value was -9.48% (inactive) and the cell number change was -13.5%.

Turning to `COc1ccc(CN(CC(=O)NCc2ccc(F)cc2)C(=O)CCC(=O)Nc2cc(C)ccn2)cc1`, the Potency was 23.1 µM (active) and the cell number change was 6.52%.

Take `O=C(Nc1ccccc1)Nc1nnc(Cc2ccc(F)cc2)s1`: the Potency was 0.103 µM (active) and the cell number change is 14%.

Consider `COc1ccc(CC(=O)N(C)Cc2cccc(F)c2)cc1S(=O)(=O)N1CCOCC1`, for which the “lipid storage change, negative = inhibition” value was 21.5% (inactive) and the cell number change came to 18.8%.

Consider `Cc1cccc(C)c1NC(=O)CS(=O)CC(=O)NCC1OCCc2ccccc21` (stereo unspecified), for which the “lipid storage change, negative = inhibition” value was -1.05% (inactive) and the cell number change came to 9.92%.

Consider `COc1ccc(-c2noc(-c3ccccc3C(=O)Nc3cccc(OC)c3)n2)cc1`, for which the “lipid storage change, negative = inhibition” value is 13.9% (inactive) and the cell number change turned out to be 2.43%.

For the molecule `COCc1cc(C)nc(SCC(=O)Nc2ccc3c(c2)OCCO3)c1C#N`, the “lipid storage change, negative = inhibition” value was 23.6% (inactive) and the cell number change is 16.8%.

In the case of `CCOc1ccccc1N1C(=O)c2ccc(S(=O)(=O)c3ccc(C(=O)O)cc3)cc2C1=O`, the “lipid storage change, negative = inhibition” value is 25.3% (inactive) and the cell number change was 24.2%.

In the case of `COC(=O)c1ccc(OC(=O)c2ccccn2)cc1`, the “lipid storage change, negative = inhibition” value was -5.28% (inactive) and the cell number change is 10.3%.

Take `CSCC[C@H](NC(=O)Nc1cccc(Br)c1)C(=O)O`: the “lipid storage change, negative = inhibition” value was -5.56% (inactive) and the cell number change came out at 8.72%.

As for `CC(Sc1nc(N2CCOCC2)nc(N2CCOCC2)n1)C(=O)Nc1ccccc1` (stereo unspecified), the “lipid storage change, negative = inhibition” value is 0.66% (inactive) and the cell number change was found to be -7.21%.

As for `CCc1nc(C)cn1S(=O)(=O)c1ccc([N+](=O)[O-])cc1`, the “lipid storage change, negative = inhibition” value was -3.24% (inactive) and the cell number change is 7.81%.

For `COc1ccc(C(=O)NNC(=S)NC(=O)c2ccco2)cc1`, the “lipid storage change, negative = inhibition” value is -27% (inactive) and the cell number change came to 1.44%.

`O=C(C(c1ccccc1)c1ccccc1)N1CC[C@@]2(O)CCCC[C@H]2C1`: the “lipid storage change, negative = inhibition” value was -7.45% (inactive) and the cell number change was -2.81%.

Consider `CC(NC(=O)c1cc(S(=O)(=O)N2CCCC2)ccc1Cl)c1ccccn1` (stereo unspecified), for which the “lipid storage change, negative = inhibition” value is 11.6% (inactive) and the cell number change is 12.8%.

As to `CCOc1ccc(CNC(=O)C(C)n2nc(C)c3c(C)n(-c4ccccc4)nc3c2=O)cc1` (stereo unspecified), the call was inactive.

`COc1ccc(C(=O)Nc2nnc(SCC(=O)NCc3ccco3)s2)cc1OC`: the outcome was inactive.

Take `COc1ccc(OCC(=O)NCCc2c[nH]c3ccccc23)cc1`: the “lipid storage change, negative = inhibition” value is -6.71% (inactive) and the cell number change turned out to be -0.0954%.

Turning to `COc1ccc(OC)c(NC(=O)CCCNC(=O)Cn2cnc3sc(C)c(C)c3c2=O)c1`, the Potency was 3.66 µM (active) and the cell number change is 10.8%.

Consider `CC1CN2C(c3ccc(Cl)cc3)=CSC2=N1` (stereo unspecified), for which the molecule was called inactive and the cell number change is 15.5%.

On to `CCCOc1ccc(C(=O)O)cc1`, for which the “lipid storage change, negative = inhibition” value was -24.9% (inactive) and the cell number change was found to be 0.594%.

On to `O=S(=O)(O)c1cc(OS(=O)(=O)c2ccccc2)cc2ccccc12`, for which the “lipid storage change, negative = inhibition” value was -11.6% (inactive) and the cell number change amounted to 6.99%.

As for `Cc1cc(=O)n2nc(N3CCCC3C(=O)NCCCN3CC(C)CC(C)C3)sc2n1` (stereo unspecified), the Potency is 5.17 µM (active) and the cell number change was -13.9%.

Consider `O=C(OCCCN=C1NS(=O)(=O)c2ccccc21)C1CC(=O)N(c2ccc(Cl)cc2)C1` (stereo unspecified), for which the “lipid storage change, negative = inhibition” value is -7.49% (inactive) and the cell number change is -12.2%.

On to `CCN1CCN(CC(=O)Nc2ccc(OC(F)(F)F)cc2)CC1`, for which the “lipid storage change, negative = inhibition” value was -6.43% (inactive) and the cell number change was -11.2%.

As for `COc1ccc(N(C)S(=O)(=O)c2cccc(C(=O)Nc3nc(C)c(C(C)=O)s3)c2)cc1`, the Potency is 1.16 µM (active).

On to `COc1cc2c(cc1OC)CN(C(=O)Nc1ccccc1Cl)CC2`, for which the outcome was inactive and the cell number change was -24.6%.

`CC(C)C(NC(=O)C12CC3CC(CC(C3)C1)C2)C(=O)N/N=C/C1=C(N2CCOCC2)C(=C\c2cccc([N+](=O)[O-])c2)/CC1` (stereo unspecified): the “lipid storage change, negative = inhibition” value was 13% (inactive) and the cell number change was 9.26%.

Regarding `C(=N\N1CCN(Cc2ccccc2)CC1)/c1cccnc1`, the “lipid storage change, negative = inhibition” value was 10.3% (inactive) and the cell number change worked out at 3.04%.

As to `CCOC(=O)C(NC(=O)NC1CCCCC1)(c1ccccc1)C(F)(F)F` (stereo unspecified), the Potency is 7.31 µM (active) and the cell number change is -7.07%.

Regarding `Cc1cc(C)cc(N2CC(C)(C)C2=O)c1`, the “lipid storage change, negative = inhibition” value was -16.4% (inactive).

For `CC(C)Sc1nc2c(cnn2-c2ccc(F)cc2)c(=O)[nH]1`, the molecule was classed as inactive.

As for `CCCCn1c(SCC(=O)NCc2ccco2)nnc1-c1ccco1`, the “lipid storage change, negative = inhibition” value was -2.67% (inactive) and the cell number change was -17%.
